# This is a sample that favours compounds with a hit; in the whole collection about 0.5% have one here.
# EPAC1 antagonist – qHTS for Antagonist of cAMP-regulated guanine nucleotide exchange factor 3 (EPAC1): primary screen. EPAC1 GEF assay, Rap1b-BODIPY-GDP exchange fluorescence. Potency, µM (highest dose often 115 µM), actives largely listed as inhibitors. 360,000 compounds, 0.14% hits. AID 720709, 2013; note: nearly all actives have a fitted effect of over 50% in size
# EPAC1 ag – qHTS for Agonist of cAMP-regulated guanine nucleotide exchange factor 3 (EPAC1): primary screen | EPAC1 agonist qHTS, biochemical assay; response scale: 100% = response to 6.5 mM cAMP | Potency, µM (doses to about 154 µM), hits mostly activators | 360,000 compounds, 0.073% hits | AID 720707, 2013; note: nearly all actives have a fitted effect of over 60% in size
#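 Normalized to 6.5 mM cAMP, activity reflects EPAC1-catalysed release of BODIPY-GDP from Rap1B, followed kinetically over 30 min at 480 nm excitation, 540 nm emission. Reaction contained 100 nM EPAC1, 250 nM Rap1B-BODIPY-GDP, 50 uM GDP.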
# EPAC2 agonist – qHTS for Agonist of cAMP-regulated guanine nucleotide exchange factor 4 (EPAC2): primary screen; Potency, µM (highest dose often 154 µM), most hits filed as activators; AID 720711, 2013; Rap guanine nucleotide exchange factor 4 (Homo sapiens), Q8WZA2; EPAC2 activation, biochemical qHTS; response scale: 100% = 6.5 mM cAMP response; 360,000 compounds, 0.079% hits; note: nearly all actives have a fitted effect of over 50% in size
#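 Compounds were titrated in qHTS against a Rap1B-BODIPY-GDP (250 nM) complex with EPAC2 (100 nM) and GDP (50 uM). BODIPY-GDP release tracked at 480/540 nm over 30 min at room temperature, normalized to 6.5 mM cAMP.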
# EPAC2 antagonist – qHTS for Antagonist of cAMP-regulated guanine nucleotide exchange factor 2 (EPAC2): primary screen; Rap guanine nucleotide exchange factor 4 (Homo sapiens), Q8WZA2; EPAC2 GEF exchange of Rap1B-BODIPY-GDP, fluorescence; Potency, µM (titrated, usually from 114 µM), actives largely listed as inhibitors; 360,000 compounds, 0.18% hits; AID 720708, 2013; note: nearly all actives have a fitted effect of over 45% in size
# PTHR1 agonist – qHTS for PTHR1 Agonists: Primary Screen; HEK293 GP2 PTHR1 cells, GloSensor cAMP luminescence, 1 h; Potency, µM (top dose mostly 115 µM), most hits filed as activators; 410,000 compounds, 0.075% hits; AID 743266, 2014; note: nearly all actives have a fitted effect of over 55% in size
#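 HEK-293-derived GP2 cells expressing PTHR1 and a GloSensor cAMP reporter, 3,000/well, plated overnight, given luciferin plus IBMX (each 0.5 mM as added) for 1 h at 37 °C, then compound for 1 h at 37 °C. Luminescence was read after 15 min at room temperature.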
# TSHR antag – Antagonists of the Thyroid Stimulating Hormone Receptor: HTS campaign; Thyrotropin receptor (Homo sapiens), P16473; TSHR-expressing cells, TSH-stimulated cAMP HTRF, 2 h; active compounds read low; activity change, negative = inhibition, % at 11.5 µM; 330,000 compounds, 0.2% hits;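 active = activity change below a set negative limit, meaning inhibition stronger than a set level, cut at about -70% in these data; inconclusive = activity change between two set negative limits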
# Target sequence (P16473 whole entry, looked up): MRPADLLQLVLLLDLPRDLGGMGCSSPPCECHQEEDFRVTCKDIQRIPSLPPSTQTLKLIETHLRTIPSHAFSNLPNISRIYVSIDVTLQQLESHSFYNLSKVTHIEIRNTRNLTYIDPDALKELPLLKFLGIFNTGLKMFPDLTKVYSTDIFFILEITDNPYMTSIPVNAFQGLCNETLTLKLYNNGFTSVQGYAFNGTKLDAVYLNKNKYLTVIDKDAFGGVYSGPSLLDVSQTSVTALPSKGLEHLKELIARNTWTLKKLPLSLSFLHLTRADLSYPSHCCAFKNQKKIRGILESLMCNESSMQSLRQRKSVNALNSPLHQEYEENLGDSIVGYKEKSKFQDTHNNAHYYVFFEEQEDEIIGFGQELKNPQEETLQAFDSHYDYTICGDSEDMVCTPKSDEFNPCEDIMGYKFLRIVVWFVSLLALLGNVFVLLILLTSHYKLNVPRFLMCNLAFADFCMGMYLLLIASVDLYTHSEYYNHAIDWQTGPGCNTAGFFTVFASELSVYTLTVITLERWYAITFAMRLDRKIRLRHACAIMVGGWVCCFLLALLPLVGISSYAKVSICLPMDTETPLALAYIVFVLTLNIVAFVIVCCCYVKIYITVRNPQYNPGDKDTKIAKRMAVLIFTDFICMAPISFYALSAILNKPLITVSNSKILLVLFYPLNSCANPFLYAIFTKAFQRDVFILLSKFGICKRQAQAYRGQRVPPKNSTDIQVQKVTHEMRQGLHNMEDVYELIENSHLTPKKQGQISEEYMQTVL
#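 TSHR-expressing cells were treated with compounds, then stimulated with TSH at EC80 (4nM final) for 2 hours at 37 deg C. Cellular cAMP was measured by HTRF competition between lysate cAMP and cAMP-d2 for a cryptate-labelled anti-cAMP antibody.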
# Numbers stand for hits; n = inactive; u = inconclusive; x = not tested or not shown; ! = not active in a repeat. Unless noted, calls come from the whole dose curve; as a rule, active = well fitted curve in the direction sought with a large enough effect; inconclusive = small, poorly fitted or top-dose-only effect, or another doubt; inactive = no such curve, though single readings can be large; an effect the other way counts as inactive or inconclusive.
SMILES,EPAC1 antagonist,EPAC1 ag,EPAC2 agonist,EPAC2 antagonist,PTHR1 agonist,TSHR antag
COc1ccc(S(=O)(=O)Nc2ccc(OCC(=O)O)cc2)c2ccccc12,n,n,n,89.1µM,n,n
O=C(/C=C/c1ccncc1)c1ccc2c(c1)OCCO2,n,n,n,n,n,n
O=C(CC[C@H]1O[C@@H](n2ccc(=O)[nH]c2=O)[C@H](O)[C@@H]1O)NCC1CCCO1 (stereo partly drawn),n,n,n,n,n,x
COc1ccc(/C=C2/SC(=O)N(CCC(=O)Nc3ccc(S(=O)(=O)Nc4nccs4)cc3)C2=O)cc1,50.1µM,n,n,n,n,n
O=[N+]([O-])/C=C/c1cn(Cc2ccc(Cl)cc2)c2ccccc12,n,u,100µM,n,n,n
CCCCN1C(=O)/C(=C/C=C2\Oc3ccccc3N2CC)SC1=S,n,u,32µM,n,n,n
C#C[C@]1(OC(C)=O)CCC2C3CCC4=CC(=O)CC[C@@H]4C3CC[C@@]21C (stereo partly drawn),n,n,n,u,n,-88
COc1ccc(/C=C2\SC(=O)N(CCC(=O)Nc3ccc(S(=O)(=O)Nc4nccs4)cc3)C2=O)cc1,n,n,n,n,n,n
Cc1ccc2nc(-c3cccs3)c(Nc3ccc4c(c3)OCCO4)n2c1,x,x,x,x,n,x
COCC(=O)Oc1c(Sc2ccccc2[N+](=O)[O-])c(C)nn1C(C)(C)C,n,n,n,56.2µM,n,n
O=c1[nH]c(=S)[nH]c2c1CN(Cc1ccc(F)cc1)CC2,n,n,n,n,n,-138.7
C(=N\c1ncnc2sccc12)/NOCc1ccccc1,n,n,n,n,n,n
OCC1OC(Oc2cccc3ccccc23)C(O)C(O)C1O (stereo not drawn),n,n,n,n,n,u
Cc1ccc(NC(=O)Cn2ncc3c([nH]c4ccccc43)c2=O)cc1Cl,n,n,n,n,n,-70.0
CC(=O)O[C@]1(C(C)=O)CC[C@H]2[C@@H]3C=C(C)C4=CC(=O)CC[C@@H]4[C@H]3CC[C@@]21C,n,n,n,n,n,n
O=C(O)CN1C(=O)/C(=C\c2cc(Br)ccc2OCc2ccc(F)cc2)SC1=S,u,n,n,u,n,n
CCN1CCc2nc3sc(C(=O)Nc4cccc(Cl)c4C)c(N)c3cc2C1,x,x,x,x,n,x
CCc1ccc(CNc2ncnc3onc(-c4ccc(Cl)cc4)c23)cc1,x,x,x,x,n,x
O=C(Nc1ncccn1)c1ccc(Cl)c([N+](=O)[O-])c1,n,n,n,n,50.1µM,n
O=C1c2ccccc2C(=O)N1CCCCSc1nnnn1-c1ccccc1,n,n,n,n,n,-72
CCn1c(O)c(/C=N/N=C/c2ccc(OC)cc2)c2cc(C3=NNC(=O)CC3)ccc21,u,n,100µM,n,n,n
COc1ccc(NC(=O)O[C@@H](C)[C@@H]2CN3CCc4c([nH]c5ccc(-c6ccc(OC)cc6)cc45)[C@@H]3C[C@@H]2N(C)C(=O)Nc2ccc(OC)cc2)cc1,n,n,n,n,n,x
COc1ccc(C(=O)/C=C/c2ccc(N(C)C)cc2)c(OC)c1,n,100µM,n,n,n,n
O=C1c2cccc3c(O)ccc(c23)C(=O)N1c1ccc(Cl)cc1,n,100µM,112µM,n,n,n
CC1CCN(C(=O)CSc2nnc3c(n2)[nH]c2ccccc23)CC1,n,n,n,n,n,n
SMILES,EPAC1 antagonist,EPAC1 ag,EPAC2 agonist,EPAC2 antagonist,PTHR1 agonist,TSHR antag
NC(=O)C1CCN(c2nc(-c3ccccc3Cl)cs2)CC1,x,x,x,x,x,n
COc1ccc(-c2cc(-c3ccc(Cl)cc3)c(C#N)c(SCC(=O)O)n2)cc1,n,n,n,n,n,-72
O=C(CCCN1C(=O)/C(=C/c2ccccc2Cl)SC1=S)Nc1cccnc1,n,n,n,n,n,-72
N#Cc1nc(-c2cccc3ccccc23)oc1NCC#CCOC(=O)c1cccs1,x,x,x,x,x,n
COC(=O)c1ccsc1NC(=O)CCS(=O)(=O)c1ccc(Cl)cc1,n,n,n,n,n,n
COC(=O)C1(Cc2ccccc2)NC(c2ccc(F)cc2)C2C(=O)N(C)C(=O)C21 (stereo not drawn),n,n,7.94µM,n,n,n
CCN1CCN(C2=C(NS(=O)(=O)c3ccc(NC(C)=O)cc3)C(=O)c3ccccc3C2=O)CC1,n,n,n,n,n,n
O=C(N/N=C/c1ccccc1O)c1cccc(C(F)(F)F)c1,7.94µM,n,n,n,n,n
O=C(C[C@@H]1C/C=C\CC[C@H](Cc2ccc(F)cc2)C(=O)OC[C@@H]2CCCN2C1=O)N[C@H](CO)Cc1ccccc1,n,n,n,n,n,n
Cc1cc2nc3ccc(=[N+](C)C)cc-3sc2cc1N,n,n,n,n,n,-107.6
CC(C)c1cccc(C(C)C)c1NC(=O)OC1CCCCC1,n,n,n,n,n,x
O=C(Cc1ccccc1Cl)Nc1ccc(S(=O)(=O)Nc2nccs2)cc1,n,n,n,1µM,n,n
O=C(c1ccc2c(=O)n(CCc3ccccc3)c(=O)[nH]c2c1)N1CCN(c2ccc(Cl)cc2)CC1,x,x,x,x,n,x
CCOc1ccc(N(CC(=O)NCc2ccc(F)cc2)C(=O)CCC(=O)Nc2nccs2)cc1,n,n,n,n,n,-95
CCN1CCN(S(=O)(=O)c2ccc(OC)c(NC(=O)c3ccccc3F)c2)CC1,n,n,n,n,n,n
CC1CCCN(C(=O)Cn2ncc3c([nH]c4ccccc43)c2=O)C1 (stereo not drawn),x,x,x,x,n,x
CC1=CC(=O)C(C(C)C)=C/C1=N/OS(=O)(=O)c1ccccc1,n,n,n,n,n,-97.6
O=C1CSC(c2ccc(Cl)cc2Cl)N1c1ccccn1 (stereo not drawn),n,n,n,18µM,n,n
Cc1cc(C)c(NC(=O)COC(=O)c2cccc3c2C(=O)c2ccccc2C3=O)c(C)c1,n,n,n,n,n,n
Oc1ccc(N=Cc2ccc(-c3cccs3)s2)cc1,31.6µM,n,n,u,n,n
C/C(=N/NC(=O)c1ccncc1)c1cc2ccc(O)cc2oc1=O,n,100µM,89µM,n,n,n
COc1cc(/C=C2\COC/C(=C\c3ccc(O)c(OC)c3)C2=O)ccc1O,89.1µM,n,n,n,n,n
